18 molecules from PubChem BioAssay can be followed below.

Each structure is given as a SMILES string. Activity calls are given as the source filed them. How the calls were made is not given here.

The assay deals with Pantothenate synthetase (Mycobacterium tuberculosis (strain ATCC 25618 / H37Rv)) (UniProt P9WIL5). The assay can be described thus: Recombinant Mtb pantothenate synthetase (PanC) inhibitors, coupled enzyme, confirmatory (AID 375).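 Further: 0% = full reaction with vehicle and 100% = no enzyme background.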 To be noted: coupled enzyme assay; at 10 µM, stronger effect = higher value.
Pantothenate synthetase (Mycobacterium tuberculosis (strain ATCC 25618 / H37Rv)), sequence (P9WIL5 whole entry, looked up): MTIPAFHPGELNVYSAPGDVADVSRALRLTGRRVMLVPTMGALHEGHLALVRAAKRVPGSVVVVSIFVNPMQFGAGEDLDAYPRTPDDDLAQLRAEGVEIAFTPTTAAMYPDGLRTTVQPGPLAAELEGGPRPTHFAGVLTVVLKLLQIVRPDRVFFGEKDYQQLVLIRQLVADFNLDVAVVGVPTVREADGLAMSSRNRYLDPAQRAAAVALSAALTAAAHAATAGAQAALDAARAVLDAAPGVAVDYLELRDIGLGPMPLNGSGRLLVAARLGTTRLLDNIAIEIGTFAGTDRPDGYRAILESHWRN
For orientation: inhibition means how much of the control response was suppressed. As to `CCc1cccc(NC(=O)Cn2cc3c(n2)CCCC3)c1`, the inhibition was 0% (inactive). The figure for `CC1NC(=O)NC1CCCCCC(=O)NCCc1ccccc1` (stereo not drawn) is 2% (inactive); for `O=C(O)c1ccc(C2SCC(=O)N2Cc2ccccc2)cc1` (stereo not drawn) it is 2% (inactive); for `COc1ccc2[nH]c(=O)c(CN(CC3CCCO3)C(=O)Nc3ccc(F)cc3)cc2c1` (stereo not drawn) it is 0% (inactive). The figure for `COc1ccc(NC(=O)C2CCCN2S(=O)(=O)c2cccc3cccnc23)c(OC)c1` (stereo not drawn) is 6% (inactive). The figure for `COC(=O)Cn1ncc2c(C)n(Cc3ccccc3)c(C)c2c1=O` is 2% (inactive); for `C=CCSc1ncccc1C(=O)O` it is 0% (inactive); for `Cc1ccccc1CN1CCN(CC(=O)NCc2ccccc2)C1=O` it is 2% (inactive). For the molecule `Cc1onc(-c2ccccc2)c1C(=O)Nc1ccc(S(=O)(=O)N2CCCCC2)cc1`, the inhibition is 0% (inactive). With `COCCn1c(=N)c(C(=O)NCCc2ccccc2)cc2c(=O)n3cccc(C)c3nc21`, the inhibition is 3% (inactive). As to `CCCNC(=O)CS(=O)(=O)Cc1nc(-c2cccc(OC)c2)oc1C`, the inhibition was 0% (inactive). The figure for `COc1cccc(C(=O)Nc2c(C(N)=O)oc3ccccc23)c1` is 0% (inactive); for `CCOC(=O)C1CCN(C(=O)c2c(-c3c(Cl)cccc3Cl)noc2C)CC1` it is 0% (inactive); for `C=C(C)c1cccc(C(C)(C)NC(=O)NCC2CCCO2)c1` (stereo not drawn) it is 2% (inactive). Next, `O=C(CCCOc1ccccc1)N1CCN(c2ccccn2)CC1`: 3% (inactive); `O=c1ccn(Cc2ccccc2Cl)cc1`: 0% (inactive). Next, `c1ccc2c(c1)nc(NCCN1CCOCC1)c1nncn12`: 2% (inactive). Take `C=C(C)c1cccc(C(C)(C)NC(=O)Nc2ncccn2)c1`: the inhibition is 0% (inactive).
